# Compound activity as filed in PubChem.
# LASV entry inh – Lassa virus entry inhibition | Lassa virus pseudotyped entry inhibition, cell-based qHTS | Potency, µM (top dose mostly 49.2 µM), hits mostly inhibitors | actives 4.1% (n = 18,000) | AID 720533
# MARV entry inh – Marburg virus entry inhibition; Marburg virus pseudotype entry/binding inhibition, cell-based; Potency, µM (titrated, usually from 49.2 µM), actives largely listed as inhibitors; actives 6.5% (n = 18,000); AID 720532
# Numbers stand for hits; 0 = inactive; ? = inconclusive; - = no result given; ! = not active in a repeat; [ ] = remark or other dose. A selection: hits, their analogues and other compounds. The true share with any hit is near 8.6%. Calls come from the whole dose curve; tested in HEK293 cells.
SMILES,LASV entry inh,MARV entry inh
C=CC[C@@H]1C=C[C@@H](OC(=O)OCC)[C@@H](COC(=O)OCC)O1,0[8.59 µM],0[8.59 µM]
CCCN(CCC)C(=O)C(CCC(=O)OCCCN1CCN(CCOC(=O)Cc2c(C)n(C(=O)c3ccc(Cl)cc3)c3ccc(OC)cc23)CC1)NC(=O)c1ccccc1 (centres undefined),22µM,14µM
O=C(NC1CC1)c1ccc(NC(=O)C2CCC2)cc1,0,0
COC(=O)C1=C(C)NC(C)=C(C(=O)OCCN(C)Cc2ccccc2)C1c1cccc([N+](=O)[O-])c1 (centres undefined),25µM!,11µM
C=CCN1c2ccccc2[C@]23CCC(=O)N(CCc4ccccn4)C2=NC(C(=O)OC)=C(C(=O)OC)[C@H]13,0[8.59 µM],0[8.59 µM]
CC(=O)C1=C(C)N(Cc2ccccc2)C(=O)NC1CCc1ccccc1 (centres undefined),-,0[8.59 µM]
C=C[C@H]1C[C@H]2C=CCCOP(=O)(O2)O1,0,?
CN1CCN(CCC(=O)N2c3ccccc3Sc3ccc(C(F)(F)F)cc32)CC1,?,16µM
C#CCCCON=C1C[C@@H](O)[C@H](O)[C@H]2[C@@H]3C(=O)N(C[C@@H]4CCCO4)C(=O)[C@@H]3CC[C@H]12,?,0[8.59 µM]
NCCc1c[nH]c2ccc(O)cc12,0,0
O=P(O)(O)O,35.5µM,6.31µM
CCCCCCCCCCCCCCCC[N+](C)(C)C,?,8.9µM!
Oc1ccc(/C=C\c2cc(O)cc(O)c2)cc1,10µM,11µM
COCC=CC1=CC2=CC(=O)C(C)(OC(=O)c3cnc4ccccc4n3)C(=O)C2=CN1Cc1ccc(OC)cc1 (centres undefined),0[8.59 µM],0[8.59 µM]
Oc1ccc(/C=C/c2cc(O)cc(O)c2)cc1,7.9µM,7.1µM
CN1[C@@H]2CC[C@H]1CC(O[C@@H](c1ccccc1)c1ccc(Cl)cc1)C2 (some centres undefined),10µM,4.5µM
CC(CCN1CCCCc2nc(C)c(C)cc21)=NO[C@H](C)CN1CCCc2nc(C)c(C)cc21,0[8.59 µM],?
CNC(=O)c1cc(Oc2ccc(NC(=O)Nc3ccc(Cl)c(C(F)(F)F)c3)cc2)ccn1,7.9µM,13µM
CC(=O)C1CCC2C3CCC4=CC(=O)CC[C@@]4(C)C3CC[C@]12C (some centres undefined),0,22.4µM
Cc1cc2nc3ccc(=[N+](C)C)cc-3sc2cc1N,22.4µM,12.6µM
COc1ccc([C@]23Cc4cc(C#N)ccc4[C@H](O2)C2=C(CC4(CCCCC4)OC2=O)O3)cc1,0[8.59 µM],0[8.59 µM]
COc1cc(=O)n2c(c1C(=O)N(C)Cc1nonc1C)CCN(Cc1c(F)cccc1F)CC2,11µM,0
CCCCCCCCCOc1ccc2[nH]cc(CCN)c2c1,35µM!,10µM
CC1(C)CC(=O)C2=C(C1)O[C@@]1(CCCCN3C(=O)c4ccccc4C3=O)Cc3c(ccc4ccccc34)[C@H]2O1,0[8.59 µM],0[8.59 µM]
CCN1C(=NCc2ccc3c(c2)OCO3)NC(CCc2ccccc2)C(C(=O)OC)=C1C (centres undefined),0[8.59 µM],0[8.59 µM]
SMILES,LASV entry inh,MARV entry inh
CC(=O)Nc1ccc(OCCOCCOc2ccc(NC(C)=O)cc2)cc1,?,0
COc1cc(OC)c2c(-c3cccc(-c4ccc(OC(F)(F)F)cc4)c3)cc(=O)oc2c1,0,0
CCC(=O)c1ccc(O)cc1,0,0
C=C(C)CO[C@H]1C=C[C@@H](c2ccccc2)O[C@H]1CO,0[8.59 µM],0[8.59 µM]
CC(=O)OC1CC2C(C)(C)C=CC(=O)[C@@]2(C)C2CC[C@@]3(C)C(c4ccoc4)OC(=O)C4OC43[C@]12C (some centres undefined),0,0
CCCCCC(=O)N1C[C@@H](n2cc(-c3ccc(F)cc3)nn2)[C@H](O)C[C@H]1c1ccc(C)cc1,0,?
CC1(C)C(=O)C=C[C@@]2(C)C1C=C[C@@]1(C)C2CC[C@@]2(C)C(c3ccoc3)OC(=O)C3OC312 (some centres undefined),?,7.94µM
COC(=O)c1c(C(=O)OC)c2c3cc(OC)c(OC)cc3ccn2c1C(=O)OC,-,0[8.59 µM]
CN1C2CC(OC(=O)C(CO)c3ccccc3)CC1C(O)C2 (centres undefined),0,0
C[C@H]1CCC/C=C/C2C[C@H](O)C[C@H]2[C@H](O)/C=C/C(=O)O1 (some centres undefined),0.631µM!,0.631µM
COC(=O)C1(C(=O)OC)C[C@@H]2CON=C2[C@@H]1c1ccccc1,0[8.59 µM],0[8.59 µM]
CS(=O)(=O)Nc1ccc(-c2ccc3c(NC(=O)C4CC4)n[nH]c3c2)cc1,0,0
O=C1CCCC2=C1[C@H]1O[C@](c3ccsc3)(Cc3c1ccc1ccccc31)O2,0[8.59 µM],0[8.59 µM]
OCCN1CCN(CC/C=C2/c3ccccc3Sc3ccc(C(F)(F)F)cc32)CC1,13µM,5.6µM
C[C@@]12CCC(O)C[C@H]1CCC1C2CC[C@]2(C)C(=O)CCC12 (some centres undefined),0,0
CCN1CCCC1CNC(=O)c1cnn(-c2nccc(-c3ccccc3OC)n2)c1-c1ccco1 (centres undefined),0,?
C[C@@]12CC[C@H](O)C[C@@H]1CC[C@H]1[C@H]2CC[C@@]2(C)[C@@H](C3=CC(=O)OC3)CC[C@]12O,0.89µM,1µM
O=C(c1ccc(F)cc1)C1CCN(CCn2c(=O)[nH]c3ccccc3c2=O)CC1,0,?
COc1ccc([C@]23Cc4c(ccc5ccccc45)[C@H](O2)c2c(cc(-c4ccccc4)oc2=O)O3)cc1,0[8.59 µM],0[8.59 µM]
CC[C@H]1[C@@H]2C=C[C@@H]3[C@H]4C/C=C\C(=O)NCCC[C@@H]5NC(=O)C(=C5O)C(=O)CC[C@@H]4C[C@@H]3[C@H]2C[C@H]1C,28µM,14µM
CCn1c(-c2nonc2N)nc2ccc(F)cc21,0,?
CCc1cc(Cl)c(OC)c(C(=O)NC[C@@H]2CCCN2CC)c1O,?,4.47µM
OC1(c2cccnc2)CCN(Cc2ccc3c(c2)CN(Cc2ccc(Cl)cc2)CCO3)CC1,0,0
O=c1c2ccccc2[se]n1-c1ccccc1,25µM!,22µM!
CC(=O)O[C@H]1C2[C@@H](OC(=O)Cc3ccccc3)[C@@H](C)C[C@]2(OC(C)=O)C(=O)/C(C)=C/[C@@H]2[C@H](CC[C@@]13CO3)C2(C)C (some centres undefined),0,?
SMILES,LASV entry inh,MARV entry inh
COc1cc(C(=O)OC2C[C@H]3CC[C@@H](C2)N3C)ccc1O (some centres undefined),0,0
COc1ccccc1N1CCN(CCCCNC(=O)c2ccc(-c3ccc(C(C)=O)cc3)cc2)CC1,0,?
COc1ccc(CN2C[C@]3(CO)OC(CO)C[C@H]3[S+]2(=O)[O-])cc1 (some centres undefined),0,0
O[C@H]1CN(CC2CCCCC2)[C@@H](c2ccc(Cl)cc2)C[C@H]1n1cc(-c2ccc(F)cc2)nn1,0,?
O=C(c1cccs1)N1C[C@@H](O)[C@@H](n2cc(C3CC3)nn2)C[C@@H]1c1ccc(Cl)cc1,-,0
O=C(c1ccc(Br)cc1)N1[C@H](COCc2ccccc2)C=CS1(=O)=O,0,0
